Experimental findings from PubChem BioAssay AID588342 (National Center for Advancing Translational Sciences (NCATS), 2011) are described below.

Structures are written as SMILES. Screen size: about 360,000 compounds; about 25,000 (6.9%) were called active. Another 9% or so got no clear call; they are omitted. What follows is part of a selection rich in actives, with near analogues and random picks from the rest. Unmarked numbers belong to inactive results. The call rests on the fitted dose curve; in most records, active means well fitted inhibition curve with a large enough effect; inconclusive means small, poorly fitted or top-dose-only effect; inactive means flat fitted curve, though single readings scatter.
Potency means the concentration at half of the fitted maximal effect.

Luciferin 4-monooxygenase (Photinus pyralis), sequence (P08659 whole entry, looked up): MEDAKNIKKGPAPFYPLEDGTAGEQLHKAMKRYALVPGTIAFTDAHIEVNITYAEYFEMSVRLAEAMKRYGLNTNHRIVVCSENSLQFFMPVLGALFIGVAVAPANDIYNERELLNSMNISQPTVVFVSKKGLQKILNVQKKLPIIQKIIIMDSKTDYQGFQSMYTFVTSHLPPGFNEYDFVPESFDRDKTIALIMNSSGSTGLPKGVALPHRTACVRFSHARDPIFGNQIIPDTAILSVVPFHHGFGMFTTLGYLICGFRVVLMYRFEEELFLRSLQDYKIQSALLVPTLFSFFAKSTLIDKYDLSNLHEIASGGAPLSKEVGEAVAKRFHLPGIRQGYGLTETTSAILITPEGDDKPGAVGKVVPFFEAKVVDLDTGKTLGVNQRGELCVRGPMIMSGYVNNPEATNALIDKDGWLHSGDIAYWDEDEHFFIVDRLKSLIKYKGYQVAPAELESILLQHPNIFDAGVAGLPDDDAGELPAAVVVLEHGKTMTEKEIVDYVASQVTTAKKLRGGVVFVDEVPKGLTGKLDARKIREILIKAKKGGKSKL

The target of the experiment is Luciferin 4-monooxygenase (Photinus pyralis) (UniProt P08659). Nature of the experiment: qHTS profiling assay for firefly luciferase inhibitor/activator using purifed enzyme and Km concentrations of substrates (counterscreen for miR-21 project). Further: nearly all actives have a fitted effect of over 55% in size.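 On activity change, negative = inhibition: plate controls were vehicle for no effect and reference inhibitor for full effect.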 As to conditions: purified FLuc, luminescence inhibition; series mostly up to 57.5 µM; activity change, negative = inhibition: at the top concentration. Summed up:
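Purified P. pyralis luciferase (10nM final) with 10uM D-luciferin and 10uM ATP (Km levels) in 50mM Tris acetate pH 7.5, 10mM Mg acetate, 0.01% Tween-20, 0.05% BSA; qHTS 6-point titration, ~60 µM downward; luminescence read.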
As to `CCN(CCCNC(=O)Cn1ncc2c([nH]c3ccccc32)c1=O)c1cccc(C)c1`, the “activity change, negative = inhibition” value was -2.09%. Take `CCOC(=O)c1c(C)[nH]c(C2=NNC(=NC(C)COC)SC2)c1C` (configuration not stated): the Potency is 8.49 µM (active). With `Cc1ccc(C)c(N2C(=O)N(Cc3c(F)cccc3Cl)c3ccccc3S2(=O)=O)c1`, the “activity change, negative = inhibition” value was 1.18%.

Consider `CCc1ccc(NS(=O)(=O)c2ccc3[nH]cc(C(=O)NCCc4cccc(C)c4)c(=O)c3c2)cc1`, for which the “activity change, negative = inhibition” value is -6.98%. For the compound `N=C1C(c2nc3ccccc3s2)=C(O)CN1NC(=O)c1ccc([N+](=O)[O-])cc1`, the Potency is 13.5 µM (active). Regarding `O=C(NNc1ncnc2c1cnn2-c1ccccc1)c1ccco1`, the “activity change, negative = inhibition” value is -1.66%. For the compound `Cn1c(CNC(=O)c2ccccc2F)nnc1SCc1ccc(F)cc1`, the “activity change, negative = inhibition” value is -0.364%. On to `CCc1ccc2oc(-c3ccc(N)cc3)nc2c1`, for which the Potency is 0.19 µM (active). `Cc1ccc(/C=N/NC(=O)Cn2ccc(C(F)(F)F)n2)o1`: the “activity change, negative = inhibition” value is -4.37%. Take `O=C(NCCCO)C(=O)Nc1c2c(nn1-c1ccc(F)cc1)CSC2`: the “activity change, negative = inhibition” value was -11.4%. On the same count and under the same terms, the figure for `CCc1nnc2c3ccccc3nc(N3CCN(c4ccc(C)cc4C)CC3)n12` is -1.42%. Turning to `Cc1cccc(C(C)C)c1NC(=O)C(NS(=O)(=O)c1cccc2nsnc12)c1ccccc1` (configuration not stated), the “activity change, negative = inhibition” value is -2.84%. As to `Cc1ccc(C)c(Cn2c(CCCNC(=O)C3CCCCC3)nc3ccccc32)c1`, the “activity change, negative = inhibition” value was 5.68%.

For the compound `CCOc1ccccc1C(=O)NC1(C(F)(F)F)NC(=O)N(CCc2ccc(OC)c(OC)c2)C1=O` (configuration not stated), the “activity change, negative = inhibition” value was -17.7%. As to `O=S(=O)(Nc1ccccc1N1CCOCC1)c1ccc(Cl)s1`, the “activity change, negative = inhibition” value is 0.325%. The same measure, in the same setting: the figure for `COc1ccc(CNC(=O)c2cc3c(s2)-c2ccccc2OC3)cc1` is -6.91%; for `CNS(=O)(=O)c1cccc(C(=O)NCC2CCCCC2)c1` it is 0.681%. Same read-out and setting: the figure for `CC(=O)NCCC(=O)Nc1nc(C)c(Cc2ccc3c(c2)OCO3)s1` is -13.8%; for `COc1ccc(NC(=O)CSc2nccn2Cc2ccc3c(c2)OCO3)cc1` it is -10.3%; for `COc1ccc(NS(=O)(=O)c2cc3c4c(c2)CC(=O)N4CCC3)cc1Cl` it is -10.1%. On to `Cc1cc(-c2ccccc2)n2nc(C)c(-c3ccccc3)c2n1`, for which the Potency is 16.9 µM (active). As for `Cc1ccn(CCC(=O)N2c3ccccc3CC2C)n1` (configuration not stated), the “activity change, negative = inhibition” value is 0.985%. As to `CC(=O)N1CCN(CC(=O)Nc2ccc(C)c(F)c2)CC1`, the “activity change, negative = inhibition” value is -0.435%. Take `CCOC(=O)c1cc2c(=O)n3ccccc3nc2n(CCCOC)c1=NC(=O)C(C)Oc1ccccc1` (configuration not stated): the “activity change, negative = inhibition” value is 1.01%. With `COc1ccc(C(=O)Cc2cnn(-c3ccccc3)c2)c(O)c1`, the Potency was 3.38 µM (active). Take `COc1ccc(C(=O)Nc2nncs2)c(OC)c1`: the Potency was 8.49 µM (active). Take `CC1(C)CCSC(/C=C/c2ccccc2)=N1`: the Potency was 13.5 µM (active).

Turning to `Clc1ccc(Cc2nnc(-c3cccs3)o2)cc1`, the Potency was 19 µM (active).

Consider `O=C1N(Cc2ccccc2)c2ccc(Cl)cc2C1(O)c1c[nH]c2ccccc12` (configuration not stated), for which the “activity change, negative = inhibition” value is -10.9%.

Consider `CC(=O)c1c(C)n(S(=O)(=O)c2ccc(Cl)cc2)c2ccc(NS(=O)(=O)c3ccc(Cl)cc3)cc12`, for which the “activity change, negative = inhibition” value was 0.804%.

Turning to `Cc1cc2ccccc2n1CCNC(=O)c1ccc(F)cc1`, the “activity change, negative = inhibition” value is -11.8%. Regarding `CCOc1ccc(NC(=O)c2cc(C)nc3ccccc23)cc1`, the “activity change, negative = inhibition” value is -13.3%. Turning to `CCOc1ccc(NC(=O)CC(Cc2ccc(Cl)cc2)C(=O)O)cc1` (configuration not stated), the “activity change, negative = inhibition” value was 6.23%.

With `Cc1ccc(NC(=O)C(C)Sc2nnc(C3CC3)n2C2CC2)cc1S(=O)(=O)N1CCOCC1` (configuration not stated), the “activity change, negative = inhibition” value was 12.6%. Take `CC(O)c1cccc(NC(=O)Cc2cccc3ccccc23)c1` (configuration not stated): the “activity change, negative = inhibition” value was -9%. Turning to `COc1cc(OC)c(C(=O)OCC(=O)N2CC(=O)Nc3ccccc32)cc1OC`, the “activity change, negative = inhibition” value was 0.484%. For the compound `Cc1cc(NC(=O)CSc2ncc(C(=O)Nc3ccc(Cl)cc3)c(=O)n2C)no1`, the “activity change, negative = inhibition” value was -5.36%. `CC(=O)Nc1ccc(NC(=O)CCCc2nc(-c3ccc(C(C)(C)C)cc3)no2)cc1`: the Potency was 2.69 µM (active).

Regarding `CCOc1ccc(Nc2ncnc3scc(-c4ccc(OC)cc4)c23)cc1`, the “activity change, negative = inhibition” value was 3.74%. Take `CCOc1ccc(N(CC)C(=O)c2noc3c2COc2ccc(C)cc2-3)cc1`: the “activity change, negative = inhibition” value was -2.9%.

As for `CCc1ccc(Nc2nn3c(=O)c4cc5c(cc4nc3s2)OCO5)cc1`, the “activity change, negative = inhibition” value was -6.84%. With `CCCc1cc(-c2n[nH]c(=S)n2Cc2ccccc2)cs1`, the “activity change, negative = inhibition” value is -0.86%. Regarding `Cc1ccc(OCC(=O)OCc2cc(=O)n3nc(C4CC4)sc3n2)cc1`, the “activity change, negative = inhibition” value was -5.96%. Take `O=C(O)Cc1ccc(NCc2ccccc2Cl)cc1`: the Potency is 7.57 µM (active). For the compound `Cn1cnnc1SCC(=O)Nc1ccc(N2CCOCC2)cc1`, the “activity change, negative = inhibition” value was -16.7%. `Cn1nc(-c2ccccc2)c(-c2ccccc2)c(C(=O)Nc2ccc(S(N)(=O)=O)cc2)c1=O`: the “activity change, negative = inhibition” value is -7.51%. On the same count and under the same terms, the figure for `Cn1c(=O)oc2cc(S(=O)(=O)CCC(=O)NCCc3ccc(Cl)cc3)ccc21` is -0.179%; for `CCOc1c(Br)cc(/C=C2\C(=O)N(CCC#N)N=C2C)cc1OC` it is -14.2%; for `O=C(COC(=O)C1CC2CCCC(C1)C2=O)NC(=O)c1ccccc1` (configuration not stated) it is -6.45%.

`O=C(O)c1ccccc1N=N/C(=N/Nc1cc(S(=O)(=O)O)ccc1O)c1ccccc1`: the Potency was 16.9 µM (active). Turning to `COc1ccc(/C=C2/C(=O)N(c3ccccc3)N=C2C)c(OC)c1`, the Potency is 15.1 µM (active). In the case of `CCOC(=O)C1(Cc2ccccc2C)CCCN(S(C)(=O)=O)C1` (configuration not stated), the “activity change, negative = inhibition” value was -0.641%.
